Experimental data as given in PubChem BioAssay (NCI).
Where “and” joins values, the source holds several entries; their conditions need not be identical. Equal values may be shown once. The panel holds about 83,000 compounds, 20% with a hit somewhere; the sample as a whole holds those more often.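 96-well plates, one dose, 48 hours. Percent growth reported; active if below 10.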 Calls of active or inactive are those of the source.

tested on: MDA-MB-468 breast; test: NCI-60 one-dose screen, 48 h (100 = growth as untreated, 0 = no growth, -100 = all killed); details: 10 µM unless noted

SMILES | growth
CC(=O)Oc1cc(C)c(OC(C)=O)c(C)c1C | 47.1% (inactive)
C=C(C)[C@@H]1CC[C@]2(CN)CC[C@]3(C)[C@H](CC[C@@H]4[C@@]5(C)CCC(=O)NC(C)(C)[C@@H]5CC[C@]43C)[C@@H]12 | 35.5% (inactive)
CN(C)c1ccc2nc3ccc(=[N+](C)C)c([N+](=O)[O-])c-3sc2c1 | 0.864% (active)
COc1ccc(NC(=O)CSc2nnc(-c3cc(-c4ccccc4)nc4ccccc34)n2-c2ccccc2)cc1 | 97.3% (inactive)
CS(=O)(=O)c1ccc(Nc2nc(N[C@H]3CCCC[C@H]3N)nc3cc[nH]c(=O)c23)cc1 | -75.2% (active)
COc1ccc(/C=C2\CCC3C(CCCC34OCCO4)C2=O)cc1 (stereo unspecified) | 70.5% (inactive)
COC(=O)C1C(O)C(C)C(O)C(C)C=C(C)C2=C3C(=C(C)C(=O)c4c(O)c(c(C)c(OC(C)=O)c43)NC(=O)C(C)=C/C=C\C(C)C(O)C(C)C1O)OCO2 (stereo unspecified) | 106% (inactive)
CC1CC(=O)OC(C)C1 (stereo unspecified) | 99.6% (inactive)
CCOC(=O)CC(C)=N | 92.8% (inactive)
CCOC(=O)C1=CC(=O)CC(C)(C)O1 | 117% (inactive) and 108% (inactive)
CCCCCCCCCCCCCCCC[N+](C)(CCO)Cc1cnc[nH]1 (stereo unspecified) | -16% (active)
Cc1ccc(N)cc1CN1C(=O)c2ccccc2C1=O | 107% (inactive)
CC(C)c1ccc(/C=N/Nc2nc3ccccc3s2)cc1 | 110% (inactive)
COc1ccc(/C=C(/C(=O)N2CCNCC2)c2cc(OC)c(OC)c(OC)c2)cc1O | -4.45% (active)
Nc1nc(-c2cccnc2)nc2c1sc(=S)n2-c1ccccc1 | 103% (inactive)
O=[N+]([O-])C1CC2C=CC1C2 (stereo unspecified) | 99.5% (inactive)
Cc1cc(N2CCOCC2)nc(N(CCCNc2ccnc3cc(Cl)ccc23)Cc2ccc3c(c2)OCO3)n1 | -63.6% (active)
C(=N\Nc1ncc(-c2cc3cc4c(cc3o2)OCO4)s1)/c1c[nH]c2ccccc12 | 0.523% (active)
COc1cc2cc(Oc3ccc(NC(=O)Nc4ccccc4)cc3)c(C)nc2cc1OCCN1CCCCC1 | 79.5% (inactive)
COc1ccc2c(c1)c(C(=O)c1nc(-c3cn(C)c4ccccc34)no1)cn2C | 108% (inactive)
O=c1cc(-c2ccccc2)[nH]c2ncc(-c3ccc(F)cc3)n12 | 83% (inactive)
S=C(S)OCN1CCOCC1 | 99.1% (inactive)
Cc1c2cnccc2c(C)c2c1oc1ccccc12 | 82.6% (inactive)
CC(=O)C(CO)C(=O)Nc1ccccc1 (stereo unspecified) | 104% (inactive)
Fc1ccc(-c2nnc(/C=C/c3cn(-c4ccccc4)nc3-c3ccccc3)o2)cc1 | 103% (inactive)
COC(=O)CCCCN=Cc1c(O)c(O)c(C(C)C)c2cc(C)c(-c3c(C)cc4c(C(C)C)c(O)c(O)c(C=NCCCCC(=O)OC)c4c3O)c(O)c12 | 18.6% (inactive)
